The structures appear in SMILES notation.

The target of the first assay is Serine/threonine-protein kinase pim-3 (Homo sapiens) (UniProt Q86V86). The conditions noted are these: at 0.1 µM.
As to `COc1cccc(/C=N/Nc2ncnc3c2cnn3-c2cccc(OC)c2)c1`, the inhibition (commonly the drop in the measured response relative to a control, in per cent) is 0.38%.
For `COc1cc2ncn(-c3cc(OCc4cccs4)c(C(N)=O)s3)c2cc1OC`, the inhibition was 3.33%.
On to `NC(=O)c1ccc(Oc2nccc(-c3c(-c4ccc(F)cc4)ncn3C3CCNCC3)n2)cc1`, for which the inhibition was found to be 0.26%.
Same read-out and setting: with `CN(C)CCCNc1nccc(-c2c(-c3ccc(F)cc3)nn3cc(C(F)(F)F)ccc23)n1` the figure was -0.45%.
Turning to `O=C1NC(=O)C(c2cccc(Cl)c2)=C1Nc1ccc(Cl)c(C(=O)O)c1`, the inhibition is 0.54%.
On to `NC(=O)Cc1ccccc1Oc1nccc(-c2c(-c3ccc(F)cc3)ncn2C2CCNCC2)n1`, for which the inhibition is -1.38%.
As to `Fc1ccc(-c2ncn(C3CCNCC3)c2-c2ccnc(Oc3ccc(F)c(F)c3)n2)cc1`, the inhibition was -1.04%.
Still for that read-out and setting: with `O=C(Nc1n[nH]c2cc(-c3ccccc3)ccc12)C1CC1` the figure was -2.16%.
On the same count and under the same terms, for `Cc1nnc(-c2ccc(C)c(-c3ccc(C(=O)NCc4ccc(Cl)cc4)cc3)c2)o1` the value was 0.64%.

For another assay the target is unchanged. The conditions noted are these: at 1 µM.
For `COc1ccc2ncn(-c3cc(O[C@H](C)c4ccccc4Cl)c(C(N)=O)s3)c2c1`, the inhibition came out at 4.48%.
Turning to `C#Cc1cccc(Nc2ncnc3ccc(OCCCCNCCS(C)(=O)=O)cc23)c1`, the inhibition worked out at 36.2%.
Still for that read-out and setting: for `NS(=O)(=O)c1ccc(Nc2cc(-c3ccc(O)c(F)c3)n[nH]2)cc1` the value was 1.15%; for `C[C@@H](Oc1cc(-n2cnc3ccc(OCC4CCN(C)CC4)cc32)sc1C(N)=O)c1ccccc1Cl`, 52.7%; for `Fc1ccc(-c2ncn(CCCN3CCOCC3)c2-c2ccncc2)cc1`, -2.93%.
Still for that read-out and setting: with `NS(=O)(=O)c1ccc(N/N=C2\C(=O)Nc3ccc(C(=O)NCCCn4ccnc4)cc32)cc1` the figure was 18.9%.
As to `COc1ccc2cc(-c3c(-c4ccncc4)nc(-c4ccc(S(C)(=O)=O)cc4C)n3C)ccc2c1`, the inhibition was found to be 3.73%.
Same read-out and setting: for `Clc1ccc(CNc2nccc(-c3cnn4ncccc34)n2)cc1` the value was 6.13%; for `COC(=O)Nc1nc2ccc(Sc3ccc(NC(=O)Nc4cc(C(F)(F)F)ccc4F)cc3)cc2[nH]1`, 2.48%; for `Fc1ccc(-c2ncn(C3CCNCC3)c2-c2ccnc(Oc3ccc4c(c3)OCO4)n2)cc1`, 1.3%.
On the same count and under the same terms, with `Cc1ccc(C(=O)NC(C)C)cc1-c1ccc(C(=O)NCC2CC2)cc1` the figure was 2.53%; with `CCS(=O)(=O)c1ccc(OC)c(Nc2ncc(-c3ccccc3Cl)o2)c1`, 2.15%.
Still for that read-out and setting: for `NC(=O)c1cc(-c2ccncc2)cc(-c2ccccc2)c1N` the value was -1.81%; for `c1ccc(-c2n[nH]cc2-c2ccnc(-c3ccc(OCCN4CCOCC4)cc3)c2)nc1`, 3.99%; for `Cc1ccc(C(=O)NC2CCC2)cc1-c1ccc(C(=O)NCC2CC2)cc1`, 0.14%.
Take `CN(c1ccc(NC(=O)Nc2c(Cl)cccc2Cl)cc1)c1ccnc(Nc2cccc(CS(C)(=O)=O)c2)n1`: the inhibition amounted to 3.85%.
On the same count and under the same terms, for `CS(=O)(=O)CCNCc1cc(-c2cc3c(Nc4ccc(OCc5cccc(F)c5)c(Cl)c4)ncnc3s2)cs1` the value was 2.3%; for `Fc1ccc(-c2c(-c3ccncc3)nc3n2CCS3)cc1`, 0.43%; for `Cc1ccc(NC(=O)c2ccoc2)cc1-c1ccc(C(=O)NCC2CC2)cc1`, -0.9%.
In the case of `NS(=O)(=O)c1ccc(N/N=C2\C(=O)Nc3ccc(-c4cnco4)cc32)cc1`, the inhibition was 15.5%.
Consider `O=C(Nc1n[nH]c2cc(-c3cc(F)ccc3F)ccc12)C1CC1`, for which the inhibition is -1.66%.
The same measure, in the same setting: for `Nc1nccc(-c2c(-c3ccc(F)cc3)ncn2C2CCC(O)CC2)n1` (configuration not stated) the value was 0.35%; for `C[C@@H](Oc1cc(-n2cnc3ccc(OC4CCN(C)CC4)cc32)sc1C(N)=O)c1ccccc1Cl`, 45%; for `CCS(=O)(=O)c1ccc(OC)c(Nc2ncc(-c3cccc(-c4ccccc4F)c3)o2)c1`, 0.84%.
On the same count and under the same terms, for `O=C1Nc2ccc(I)cc2C1=Cc1cc(Br)c(O)c(Br)c1` the value was 17.7%; for `COc1cccc(/C=N/Nc2ncnc3c2cnn3-c2cccc(OC)c2)c1`, 0.16%; for `COc1cc2ncn(-c3cc(OCc4cccs4)c(C(N)=O)s3)c2cc1OC`, 8.26%.
On to `NC(=O)c1ccc(Oc2nccc(-c3c(-c4ccc(F)cc4)ncn3C3CCNCC3)n2)cc1`, for which the inhibition is 1.82%.
Same read-out and setting: for `CN(C)CCCNc1nccc(-c2c(-c3ccc(F)cc3)nn3cc(C(F)(F)F)ccc23)n1` the value was -0.57%; for `O=C1NC(=O)C(c2cccc(Cl)c2)=C1Nc1ccc(Cl)c(C(=O)O)c1`, 0.43%; for `NC(=O)Cc1ccccc1Oc1nccc(-c2c(-c3ccc(F)cc3)ncn2C2CCNCC2)n1`, 0.63%.
`Fc1ccc(-c2ncn(C3CCNCC3)c2-c2ccnc(Oc3ccc(F)c(F)c3)n2)cc1`: the inhibition was -0.06%.
The same measure, in the same setting: with `O=C(Nc1n[nH]c2cc(-c3ccccc3)ccc12)C1CC1` the figure was -2.34%.
`Cc1nnc(-c2ccc(C)c(-c3ccc(C(=O)NCc4ccc(Cl)cc4)cc3)c2)o1`: the inhibition was determined as 0.96%.

For a further assay, the target named is T1, MAP kinase-activated protein kinase 5 (Homo sapiens) (UniProt Q8IW41).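 Note: reported values are mean PRAK inhibition figures from the GSK PKIS screen.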
T1 sequence (whole entry): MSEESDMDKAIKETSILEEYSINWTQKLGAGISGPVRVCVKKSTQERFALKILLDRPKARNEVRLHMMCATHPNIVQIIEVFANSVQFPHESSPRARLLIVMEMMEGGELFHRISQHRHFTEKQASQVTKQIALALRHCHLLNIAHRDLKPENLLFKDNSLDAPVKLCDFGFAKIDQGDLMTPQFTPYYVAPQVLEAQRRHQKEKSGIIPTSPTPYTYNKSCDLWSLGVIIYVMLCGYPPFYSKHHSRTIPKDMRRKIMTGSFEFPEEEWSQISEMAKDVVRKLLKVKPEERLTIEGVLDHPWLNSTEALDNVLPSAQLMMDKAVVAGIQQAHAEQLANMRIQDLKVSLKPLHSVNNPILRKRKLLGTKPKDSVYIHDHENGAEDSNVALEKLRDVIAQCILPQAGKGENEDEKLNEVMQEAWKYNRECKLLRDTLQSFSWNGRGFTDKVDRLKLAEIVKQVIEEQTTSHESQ
The conditions noted are these: at 0.1 µM.
As to `COc1ccc2ncn(-c3cc(O[C@H](C)c4ccccc4Cl)c(C(N)=O)s3)c2c1`, the inhibition came out at 1.58%.
Still for that read-out and setting: with `C#Cc1cccc(Nc2ncnc3ccc(OCCCCNCCS(C)(=O)=O)cc23)c1` the figure was 2.33%.
As to `NS(=O)(=O)c1ccc(Nc2cc(-c3ccc(O)c(F)c3)n[nH]2)cc1`, the inhibition is -1.43%.
Still for that read-out and setting: with `C[C@@H](Oc1cc(-n2cnc3ccc(OCC4CCN(C)CC4)cc32)sc1C(N)=O)c1ccccc1Cl` the figure was 1.77%; with `Fc1ccc(-c2ncn(CCCN3CCOCC3)c2-c2ccncc2)cc1`, -0.65%.
The same measure, in the same setting: for `NS(=O)(=O)c1ccc(N/N=C2\C(=O)Nc3ccc(C(=O)NCCCn4ccnc4)cc32)cc1` the value was 1.4%; for `COc1ccc2cc(-c3c(-c4ccncc4)nc(-c4ccc(S(C)(=O)=O)cc4C)n3C)ccc2c1`, 1.38%; for `Clc1ccc(CNc2nccc(-c3cnn4ncccc34)n2)cc1`, 0.35%.
The same measure, in the same setting: for `COC(=O)Nc1nc2ccc(Sc3ccc(NC(=O)Nc4cc(C(F)(F)F)ccc4F)cc3)cc2[nH]1` the value was 0.03%; for `Fc1ccc(-c2ncn(C3CCNCC3)c2-c2ccnc(Oc3ccc4c(c3)OCO4)n2)cc1`, 2.12%; for `Cc1ccc(C(=O)NC(C)C)cc1-c1ccc(C(=O)NCC2CC2)cc1`, -1.12%.
With `CCS(=O)(=O)c1ccc(OC)c(Nc2ncc(-c3ccccc3Cl)o2)c1`, the inhibition is 0.46%.
Still for that read-out and setting: with `NC(=O)c1cc(-c2ccncc2)cc(-c2ccccc2)c1N` the figure was 1.31%.
Regarding `c1ccc(-c2n[nH]cc2-c2ccnc(-c3ccc(OCCN4CCOCC4)cc3)c2)nc1`, the inhibition was -1.14%.
With `Cc1ccc(C(=O)NC2CCC2)cc1-c1ccc(C(=O)NCC2CC2)cc1`, the inhibition amounted to 0.63%.
For `CN(c1ccc(NC(=O)Nc2c(Cl)cccc2Cl)cc1)c1ccnc(Nc2cccc(CS(C)(=O)=O)c2)n1`, the inhibition turned out to be 1.58%.
On the same count and under the same terms, with `CS(=O)(=O)CCNCc1cc(-c2cc3c(Nc4ccc(OCc5cccc(F)c5)c(Cl)c4)ncnc3s2)cs1` the figure was 2.2%.
As to `Fc1ccc(-c2c(-c3ccncc3)nc3n2CCS3)cc1`, the inhibition was determined as 1.37%.
With `Cc1ccc(NC(=O)c2ccoc2)cc1-c1ccc(C(=O)NCC2CC2)cc1`, the inhibition was determined as 0.96%.
On to `NS(=O)(=O)c1ccc(N/N=C2\C(=O)Nc3ccc(-c4cnco4)cc32)cc1`, for which the inhibition came to 1.08%.
The same measure, in the same setting: with `O=C(Nc1n[nH]c2cc(-c3cc(F)ccc3F)ccc12)C1CC1` the figure was 0.74%; with `Nc1nccc(-c2c(-c3ccc(F)cc3)ncn2C2CCC(O)CC2)n1` (configuration not stated), -0.92%; with `C[C@@H](Oc1cc(-n2cnc3ccc(OC4CCN(C)CC4)cc32)sc1C(N)=O)c1ccccc1Cl`, 1.31%.
Turning to `CCS(=O)(=O)c1ccc(OC)c(Nc2ncc(-c3cccc(-c4ccccc4F)c3)o2)c1`, the inhibition was 0.06%.
Same read-out and setting: for `O=C1Nc2ccc(I)cc2C1=Cc1cc(Br)c(O)c(Br)c1` the value was 1.19%.
Same read-out and setting: for `COc1cccc(/C=N/Nc2ncnc3c2cnn3-c2cccc(OC)c2)c1` the value was 0.99%; for `COc1cc2ncn(-c3cc(OCc4cccs4)c(C(N)=O)s3)c2cc1OC`, 2.5%.
As for `NC(=O)c1ccc(Oc2nccc(-c3c(-c4ccc(F)cc4)ncn3C3CCNCC3)n2)cc1`, the inhibition was determined as 3.51%.
On the same count and under the same terms, with `CN(C)CCCNc1nccc(-c2c(-c3ccc(F)cc3)nn3cc(C(F)(F)F)ccc23)n1` the figure was 0.44%; with `O=C1NC(=O)C(c2cccc(Cl)c2)=C1Nc1ccc(Cl)c(C(=O)O)c1`, 1.73%.
Take `NC(=O)Cc1ccccc1Oc1nccc(-c2c(-c3ccc(F)cc3)ncn2C2CCNCC2)n1`: the inhibition stood at 0.43%.
In the case of `Fc1ccc(-c2ncn(C3CCNCC3)c2-c2ccnc(Oc3ccc(F)c(F)c3)n2)cc1`, the inhibition was found to be 1.47%.
Same read-out and setting: with `O=C(Nc1n[nH]c2cc(-c3ccccc3)ccc12)C1CC1` the figure was 1.27%; with `Cc1nnc(-c2ccc(C)c(-c3ccc(C(=O)NCc4ccc(Cl)cc4)cc3)c2)o1`, 1.56%.

(Values after ChEMBL document CHEMBL1961873, “Compounds: GSK PKIS; Assays: Nanosyn kinase panel” (2012).)
